From PubChem
CASP6 VEID inh: blocks human caspase-6 cleavage activity; inhibition, % at 12.5 µM; AID 686996; purified caspase-6, Z-VEID-R110 cleavage fluorescence; 350,000 compounds, 0.53% hits;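 active = mean inhibition across replicates at least about 35%, with every replicate also reaching that limit, limit read from the data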;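 note: 0% = median of neutral control wells and 100% = no fluorescence left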
Target sequence (P55212 24-179 limits assumed): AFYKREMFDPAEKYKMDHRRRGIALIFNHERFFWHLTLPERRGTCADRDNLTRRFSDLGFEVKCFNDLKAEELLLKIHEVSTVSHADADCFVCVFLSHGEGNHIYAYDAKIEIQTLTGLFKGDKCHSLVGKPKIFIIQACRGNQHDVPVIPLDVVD
Target sequence (P55212 194-293 limits assumed): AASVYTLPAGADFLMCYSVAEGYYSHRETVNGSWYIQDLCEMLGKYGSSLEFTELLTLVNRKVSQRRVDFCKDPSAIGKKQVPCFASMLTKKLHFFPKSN
CDK5 inh: blocks human CDK5/p35 kinase activity; 330,000 compounds, 0.01% hits; Q00535+Q15078; inhibition, % at 10 µM; Recombinant CDK5/p35, ADP-Glo luminescence, 60 min;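 active = highest replicate inhibition of at least 50% and at least 75% of replicates reaching 50%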;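 note: plate controls were DMSO neutral control for no effect and GW8510 at 10 µM for full effect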
ALR H2O2 inh: human ALR oxidase inhibition via reduced H2O2 | P55789 | purified ALR, DTT oxidation, H2O2 HRP-luminol luminescence | inhibition, % (concentration not given with the values) | 290,000 compounds, 3.8% hits | AID 485317;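 active = mean replicate inhibition above about 79%, with every replicate also reaching it, limit read from the data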
Target sequence (P55789 whole entry, looked up): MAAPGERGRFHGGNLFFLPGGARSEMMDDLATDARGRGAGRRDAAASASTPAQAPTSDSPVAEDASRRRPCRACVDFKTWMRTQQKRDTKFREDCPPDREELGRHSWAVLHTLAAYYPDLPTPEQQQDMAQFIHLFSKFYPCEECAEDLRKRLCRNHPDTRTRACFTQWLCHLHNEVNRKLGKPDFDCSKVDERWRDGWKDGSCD
NSD2 HMT inh: blocks human histone methyltransferase NSD2; NSD2 peptide methylation, AlphaScreen, 120 min; inhibition, % at 12.5 µM; 310,000 compounds, 0.54% hits; in the data active = inhibition above about 50%
Glyco luc inh: blocks N-linked glycosylation in D54 reporter cells | D54 ERlucT glycosylation luciferase reporter, 24 h; percent of 100 nM tunicamycin response | AID 588692 | 360,000 compounds, 0.23% hits | reporter increase, % at 12.5 µM;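 active = mean luciferase reporter signal, scaled so untreated is 0 and the glycosylation-blocking control 100, at or above a set limit in every replicate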;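 note: luciferase carries N-glycosylation sites so blocking glycosylation raises the light; 0% = median of neutral control wells and 100% = median of 100 nM tunicamycin wells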
SUMO Mot1 rescue: blocks SUMOylation pathway, rescuing yeast Mot1-301 growth | S. cerevisiae Mot1-301 growth rescue, ATP luminescence, 38.5C; percent above DMSO median, 100 means doubled | growth rescue, % at 18.8 µM | 320,000 compounds, 1% hits;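 active = every valid replicate shows activation above 250% relative to neutral control wells; inactive = the rest, any valid replicate at or below 250%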;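 note: OY570 slx delta 5 strain wells were the positive control but not used for scaling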
Active calls of the source: *; / = no result given. Hits are enriched below; roughly 3.9% of the tested compounds scored in any of these assays.

SMILES	CASP6 VEID inh	CDK5 inh	ALR H2O2 inh	NSD2 HMT inh	Glyco luc inh	SUMO Mot1 rescue
O=C(Cc1ccccn1)N[C@H]1CC[C@H](CCn2cc(-c3ccc(F)cc3)nn2)O[C@@H]1CO	2	/	/	/	/	/
CCOc1ccc(Nc2nc(Cc3nnc(SCC(=O)NC4CCCCC4)n3C)cs2)cc1	/	11	28	3	1	0
COc1cccc(CNc2ccc(N3CCCCC3)cc2)c1OC	/	-1	96*	29	-2	-4
CCc1cc(C(=O)Cc2cnn(-c3ccccc3)c2)c(O)cc1O	/	-1	24	2	1	-4
CC(C)NC(=O)N(C)C[C@@H]1Oc2c(NC(=O)C3CCOCC3)cccc2C(=O)N([C@H](C)CO)C[C@H]1C	-2	/	/	/	/	/
O=C(O)c1ccccc1Nc1cccc(C(F)(F)F)c1	-3	-1	/	/	3	232
Cc1cc(S(=O)(=O)Nc2ccc(N(C)C)cc2)c(C)s1	/	0	100*	13	-3	4
COc1cc(/C=C2\NC(=S)N(C)C2=O)ccc1O	1	-1	99*	-2	0	1
Cc1ccc(CCNC(=O)C2CCN(S(=O)(=O)c3ccc4nc5c(c(C(=O)O)c4c3)CCCC5)CC2)cc1	62*	-1	-13	-1	0	3
Nc1c(-c2ccccc2)nc2ncccn12	-3	/	/	/	/	/
N#C/C(=C\c1cc2ccccc2nc1N1CCCCC1)C(N)=O	3	-1	93*	2	3	43
CCC(=O)NC1=C(Nc2ccc(N)cc2)C(=O)c2ccccc2C1=O	/	2	62	13	-5	226
O=C(C[C@@H]1C[C@H]2c3cc(NC(=O)c4ccc5c(c4)OCO5)ccc3O[C@H]2[C@H](CO)O1)NCc1cc(F)ccc1F	1	/	/	/	/	/
Cc1c(Cc2ccccc2)c(=O)oc2cc(OCc3nn[nH]n3)ccc12	/	0	98*	1	-2	42
O=[N+]([O-])c1ccccc1N=Nc1ccc(O)cc1O	7	/	/	18	0	/
COc1cc(CC(=O)N2CCc3ccccc32)cc(OC)c1OC	/	-2	-6	/	-1	247
O=C(C[C@H]1C[C@H]2c3cc(NC(=O)NC4CCCC4)ccc3O[C@H]2[C@H](CO)O1)NCc1ccc2c(c1)OCO2	0	/	/	/	/	/
O=C(Cc1ccccc1)NN1C(=O)/C(=C/c2ccc(C(=O)O)cc2)SC1=S	69*	6	/	-1	0	0
O=C(COC(=O)Cc1ccc(Cl)cc1)NCc1ccco1	42*	-1	-2	8	0	6
COc1cccc(N2C(=O)C3CCCN3C2c2ccc(Cl)cc2)c1 (configuration not stated)	-1	-1	-14	/	-1	-6
CN(C)C(=O)C[C@@H]1CC[C@H]2[C@H](COc3ccc(NC(=O)c4cnccn4)cc3C(=O)N2C)O1	-1	/	/	/	/	/
C[C@@H]1CN([C@@H](C)CO)C(=O)Cc2cc(NS(=O)(=O)c3ccccc3)ccc2O[C@H]1CN(C)Cc1ccc(C(F)(F)F)cc1	17	/	/	/	/	/
C[C@H](CO)N1C[C@H](C)[C@H](CN(C)S(=O)(=O)c2ccccc2)Oc2ccc(NC(=O)C3CC3)cc2CC1=O	1	/	/	/	/	/
O=C(CC1CC1)Nc1ccc2c(c1)[C@@H]1C[C@H](CC(=O)NC3CCCC3)O[C@H](CO)[C@@H]1O2	-5	/	/	/	/	/
COc1nccnc1NS(=O)(=O)c1ccc(NC(=S)NC(=O)c2cccc(F)c2)cc1	/	2	91*	14	-1	162
SMILES	CASP6 VEID inh	CDK5 inh	ALR H2O2 inh	NSD2 HMT inh	Glyco luc inh	SUMO Mot1 rescue
Cc1cccc(C(=O)NC(=S)NNC(=O)c2cccs2)c1	0	0	99*	2	4	1
CN(C)CC(=O)N[C@@H]1C=C[C@H](CC(=O)NCCN2CCCCC2)O[C@@H]1CO	0	/	/	/	/	/
COc1ccc(-n2cc(-c3ccc(OC)c(OC)c3)[nH]c2=S)cc1	9	0	/	14	-4	545*
CO[C@H]1CC[C@H]2CCN(C)C(=O)CCCN(C)C(=O)c3cccc(C#N)c3OC[C@H]1O2	-1	/	/	/	/	/
Cc1ccc(NC(=O)CSc2nccn2Cc2ccccc2)cc1C	/	1	98*	13	2	432
Cn1c(NCc2cccc(Br)c2)nc2ccccc21	/	1	93*	7	1	5
Cc1cnc(NC(=O)Cc2ccc(S(=O)(=O)N3CCOCC3)s2)s1	1	1	92*	1	2	7
O=C(Cc1ccccc1)NNC(=O)Nc1ccc(Cl)c(Cl)c1	0	1	-3	0	-2	4
NC(=O)C1CCN(C2CC(=O)N(c3cccc(F)c3)C2=O)CC1 (configuration not stated)	/	-3	6	0	4	-6
O=C(N[C@@H]1CC[C@@H](CC(=O)N2CCN(c3ccccc3)CC2)O[C@H]1CO)c1ccncc1	-1	/	/	/	/	/
COc1cc(C(=O)Nc2c(C(=O)O)[nH]c3ccc(C)cc23)cc(OC)c1OC	3	1	96*	3	1	64
O=S(=O)(NCC[C@@H]1CC[C@H](NS(=O)(=O)c2cccc(Cl)c2)[C@@H](CO)O1)c1cccc(F)c1	-2	/	/	/	/	/
Cc1[nH]c2ccccc2c1-c1csc(NC(=O)CSCC(=O)O)n1	8	-3	100*	5	2	-8
O=C(COc1ccc(Br)cc1Br)NC(=S)N1CCCc2ccccc21	/	6	93*	/	-6	-13
C[C@@H]1CN([C@H](C)CO)S(=O)(=O)c2ccc(C3=CCCCC3)cc2O[C@H]1CN(C)C(=O)CN(C)C	2	/	/	/	/	/
CCOc1cc(C(c2c(C)[nH][nH]c2=O)c2c(C)[nH][nH]c2=O)ccc1O	/	-4	95*	44	6	23
COc1cccc(/C=N/Nc2nc(-c3cccnc3)nc3ccccc23)c1	-5	-1	2	1	-2	314*
CCCNC(=O)C[C@H]1CC[C@H]2[C@@H](COC[C@@H](O)CN2C(=O)c2ccccn2)O1	1	/	/	/	/	/
CO[C@@H]1CN(C)C(=O)c2cc(NC(=O)NC(C)C)ccc2OC[C@@H](C)N(C)C[C@H]1C	3	/	/	/	/	/
Cc1ccc(NC2Nc3cc(C)nn3S2)c(C)c1 (configuration not stated)	-8	2	87*	-1	-1	-3
O=C(NCC(c1cccnc1)N1CCN(c2ccccc2)CC1)c1ccc2c(c1)OCO2 (configuration not stated)	/	0	99*	-1	0	43
CCOc1cc(N2CCOCC2)c(OCC)cc1NC(=O)c1[nH]c(C)c(C(C)=O)c1C	2	-4	/	0	29*	20
Oc1ccc(CCNc2c3ccccc3nc3ccccc23)cc1O	15	3	99*	17	37*	106
O=C(CCC(=O)N1CCOc2ccccc21)N1CCN(c2ccccc2)CC1	-2	0	98*	/	1	3
COc1cc(C2C(C#N)=C(C)NC3=C2C(=O)CC(C)(C)C3)ccc1OCCO (configuration not stated)	/	1	-32	-4	0	-2
